GalR3 antag – antagonists of human GalR3. HEK293 GalR3-CNG cAMP membrane potential fluorescence; galR3 body fused to GalR1 C-terminus. inhibition, % at 3 µM. actives 0.44% (n = 360,000);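 active = inhibition above the screen-wide average plus 3 SD, cut at about 13% in these data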;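 note: forskolin and galanin both at EC90 stimulate the cells; cAMP rise reported by CNG channel membrane potential dye signal; 0% = forskolin plus galanin with DMSO and 100% = forskolin alone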
GAA850 FXN act – frataxin GAA850 promoter activation; HEK293 lucGAA850 FXN promoter luciferase reporter, 24 h; percent of 10 µM SAHA response; activation, % at 6 µM; actives 0.56% (n = 360,000); AID 540364;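 active = activation above the average of all compounds screened plus 3 SD, cutoff fixed separately per campaign, cut at about 7.5% in these data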;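 note: 0% = DMSO wells and 100% = 10 µM SAHA wells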
H9c2 protect – protects H9c2 cardiomyocytes from peroxide injury | H2O2 injury protection, ATPLite, 2 h | protection from H2O2 cell death, % at 20 µM | actives 0.63% (n = 360,000);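 active = compounds giving at least 50% protection of heart cells from peroxide-induced death in the single-dose screen, raw or plate-pattern-corrected value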;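 note: 0% = DMSO wells with peroxide and 100% = DMSO wells without peroxide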
Gli-Sufu block – blocks Gli-Sufu signaling in a luciferase reporter; AID 588413; actives 0.74% (n = 340,000); Sufu-KO-LIGHT fibroblasts, Gli luciferase reporter luminescence; inhibition, % at 5 µM;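 active = inhibition above about 55%, limit read from the data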;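 note: 0% = DMSO-treated cells and 100% = wells with medium but no cells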
SMARCA2 activ – increases SMARCA2 function in MMTV reporter cells | AID 652017 | activation, % at 9.1 µM | actives 1% (n = 370,000) | MG213 cells, MMTV-luciferase reporter, dexamethasone, overnight; in the data active = activation above about 7.8%;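 note: 0% = vehicle wells and 100% = reference activator wells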
NR2F2 inh – inhibitors of human COUP-TFII (NR2F2). P24468. HEK293T NGFI-A luciferase reporter, luminescence. inhibition, % at 8.6 µM. actives 0.7% (n = 370,000). AID 686940;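 active = inhibition above a per-plate cutoff, mean inhibition of test wells between control levels plus 3 SD, cut at about 38% in these data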;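 note: cells cotransfected with COUP-TFII expression vector driving the NGFI-A reporter; 0% = median of COUP-TF2 test wells and 100% = reporter-only cells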
Target sequence (P24468 whole entry, looked up): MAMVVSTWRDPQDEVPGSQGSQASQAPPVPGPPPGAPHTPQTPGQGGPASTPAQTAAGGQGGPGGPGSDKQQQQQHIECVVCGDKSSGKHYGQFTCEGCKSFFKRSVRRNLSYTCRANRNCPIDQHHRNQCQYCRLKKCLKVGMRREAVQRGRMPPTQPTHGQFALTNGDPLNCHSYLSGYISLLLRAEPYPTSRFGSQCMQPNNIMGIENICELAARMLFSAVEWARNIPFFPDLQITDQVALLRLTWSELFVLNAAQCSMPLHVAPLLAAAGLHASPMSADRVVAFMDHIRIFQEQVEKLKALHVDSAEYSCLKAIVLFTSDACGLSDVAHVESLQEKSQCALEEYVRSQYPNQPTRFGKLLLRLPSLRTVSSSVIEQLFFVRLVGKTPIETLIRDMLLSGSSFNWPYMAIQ
Gal4-VP16 ctr – inhibits VP16 reporter, flagging COUP-TFII antagonist hits; shares compounds with NR2F2 inh; HEK293 Gal4-VP16 luciferase reporter, luminescence; inhibition, % at 8.5 µM; actives 25% (n = 2,500); in the data active = inhibition above about 13%
COUP-TFII conf – COUP-TFII (NR2F2) inhibition, confirmation assay; shares compounds with NR2F2 inh; HEK293 NGFI-A luciferase reporter, luminescence; inhibition, % at 8.5 µM; actives 45% (n = 2,500);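 active = mean inhibition over three repeats above a set limit taken from the earlier primary screen, cut at about 38% in these data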;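 note: 100% = cells given the luciferase reporter alone without the COUP-TF2 vector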
Numbers without * were called inactive; . = no result given. In the library only some 3.4% were active in any assay of this set; here they are far more common.

SMILES | GalR3 antag | GAA850 FXN act | H9c2 protect | Gli-Sufu block | SMARCA2 activ | NR2F2 inh | Gal4-VP16 ctr | COUP-TFII conf
O=C(NCC1=C(c2ccc3ccccc3c2)C[C@@H]2CC[C@H]1N2Cc1ccco1)c1ccc([N+](=O)[O-])cc1 | -4 | -6 | 15 | . | -2 | 20 | . | .
CN(C)c1ccc(-[n+]2c(-c3ccccc3)cc(-c3ccccc3)cc2-c2ccccc2)cc1 | -4 | -15 | -15 | 90* | -11 | 86* | 27* | 90*
CC(c1ccccc1)n1cc(C(=O)NC2CCCC2)nn1 (stereo not drawn) | . | . | . | . | -3 | 2 | . | .
COc1ccc(CCNC2CCCCC2)cc1 | -8 | 1 | 0 | 2 | 2 | 2 | . | .
COC(=O)C1=C(c2ccc(F)cc2F)C[C@@H]2CC[C@H]1N2C(=O)N1CCCCC1 | -4 | -1 | -2 | 0 | 0 | 8 | . | .
O=c1c2ccccc2nc(/C=C/c2ccccc2)n1-c1ccc(O)cc1 | -8 | 3 | 14 | -20 | 0 | 8 | . | .
C[C@H]1C[C@@H](C)C(=O)[C@@H]([C@H](O)CC2CC(=O)NC(=O)C2)C1 | -7 | -14 | -1 | 53 | -6 | 85* | 6 | 70*
CCCCn1c(O)c(/C(C)=N/NC(=O)Nc2ccccc2)c(=O)[nH]c1=O | -5 | 4 | 1 | 0 | 3 | -30 | . | .
CC1=C(O)C(=O)C=C2C1=CC=C1C2(C)CCC2(C)C3CC(C)(C(=O)O)CCC3(C)CCC12C (stereo not drawn) | -4 | -16 | -16 | 22 | -9 | 79* | 81* | 83*
O=C(NCCN1CCC2(CC1)C(=O)NCN2c1ccccc1)c1ccc(F)c(F)c1 | -10 | . | . | . | -3 | 13 | . | .
O=[N+]([O-])c1ccc(N2CCOCC2)c2c1no[n+]2[O-] | -1 | -14 | -8 | . | -11 | 89* | 62* | -105
N#CC1c2ccccc2-n2nncc2CN1Cc1cc(Cl)cc(Cl)c1 (stereo not drawn) | -4 | -14 | -29 | 25 | -14 | 84* | 56* | 64*
CCOC(=O)[C@]12Cc3cc(Cl)ccc3[C@H]1N(C(C)C)C(=O)c1ccccc12 | -8 | . | . | . | -3 | 41* | 21* | 53*
CC(=O)OC1CC2(O)C3CCC4CC(O)CCC4(C)C3CCC2(C)C1C1=CC(=O)OC1 (stereo not drawn) | 21* | -15 | 3 | 1 | -9 | 77* | 47* | 72*
CCc1cc2c(N3CCN(C)CC3)ncnc2s1 | -5 | -1 | -8 | -1 | -1 | 1 | . | .
COC(=O)C1=CO[C@@H](C)[C@@H]2CN3CC[C@@]4(C(=O)Nc5ccccc54)[C@@H]3C[C@H]12 | -5 | 0 | -7 | -8 | 2 | -15 | . | .
Cc1ccccc1-n1c(/C=C/c2ccccn2)nc2ccccc2c1=O | -5 | 1 | 4 | 6 | -4 | 6 | . | .
COc1ccc(CN2Cc3cnnn3-c3ccccc3C2C#N)cc1 (stereo not drawn) | -5 | -4 | 24 | -6 | -4 | 59* | 26* | 13
Cc1ccc(S(=O)(=O)N2Cc3cnnn3-c3ccccc3C2C#N)cc1 (stereo not drawn) | -6 | 2 | 4 | 0 | -4 | 6 | . | .
COc1cc(O)c2c(c1)/C=C/C[C@H](O)[C@H](O)C(=O)CCC[C@H](C)OC2=O | -5 | . | -2 | . | 0 | -24 | . | .
CN1C2CCC1/C(=C/c1ccccn1)C(=O)/C2=C\c1ccccn1 | 1 | -22 | -8 | 48 | -12 | 63* | 68* | 85*
CC(=O)OC1CC(OC2C(O)CC(OC3C(O)CC(OC4CCC5(C)C(CCC6C5CCC5(C)C(C7=CC(=O)OC7)C(O)CC65O)C4)OC3C)OC2C)OC(C)C1OC1OC(CO)C(O)C(O)C1O (stereo not drawn) | 34* | -14 | 4 | -1 | -9 | 74* | 36* | 65*
CCn1c(O)c(/C=N/NC(=O)c2ccncc2)c(=O)[nH]c1=S | -3 | 2 | -6 | -12 | 0 | -10 | . | .
CCOP(=O)(OCC)C1(C(=O)O)CCCC1 | 0 | 0 | 2 | -4 | -4 | 8 | . | .
c1ccc(-c2cc(-c3ccccc3)[n+](-c3ccccc3)c(-c3ccccc3)c2)cc1 | -8 | -6 | -21 | 73* | -8 | 73* | 15* | 45*
SMILES | GalR3 antag | GAA850 FXN act | H9c2 protect | Gli-Sufu block | SMARCA2 activ | NR2F2 inh | Gal4-VP16 ctr | COUP-TFII conf
CCN1CCN(c2ncnc3ccc(Br)cc23)CC1 | -8 | -6 | -10 | -8 | -3 | 42* | 11 | 23
CC1CC(C)CC(C)C(O)C(C#N)=CC=CCC(C2CCCC2C(=O)O)OC(=O)CC(O)C(C)C1 (stereo not drawn) | -4 | -12 | 1 | 87* | -10 | 84* | 23* | 80*
Cn1nc(-c2ccc(OCC(=O)N3CCN(Cc4ccccc4)CC3)cc2)c2ccccc2c1=O | -5 | 0 | -18 | 49 | -5 | 55* | 6 | 36
C[C@H]1CCC/C=C/[C@@H]2C[C@H](O)C[C@H]2[C@@H](O)/C=C/C(=O)O1 | -7 | -9 | 1 | 86* | -7 | 53* | 18* | 31
O=C1NC2C(O)C(O)C(O)C(O)C2c2cc3c(c(O)c21)OCO3 (stereo not drawn) | -2 | -15 | -4 | 72* | -14 | 80* | 29* | 80*
CC[C@H](OC(C)=O)C(C[C@H](C)N(C)C)(c1ccccc1)c1ccccc1 | -5 | -9 | -3 | -7 | -7 | -8 | . | .
COCCNC(=S)N1Cc2ccccc2-n2nncc2C1 | -7 | 0 | 0 | . | 0 | 23 | . | .
Cc1cc(O)c2c(c1)C(=O)[C@@]13C(=C2O)C(=O)[C@H]2C(O)[C@@H]1[C@H]1C(O)[C@@H]3C(=O)C3=C(O)c4c(O)cc(C)cc4C(=O)[C@@]312 (stereo partly drawn) | . | . | . | . | -5 | 41* | 6 | 28
CN(C)P(=O)(CCl)Nc1ccccc1 (stereo not drawn) | 8 | 1 | 4 | 4 | -5 | -3 | . | .
Cc1ccc(-c2cc(-c3ccccc3)cc(-c3ccccc3)[n+]2-c2ccccc2)cc1 | -8 | -11 | -27 | 90* | -8 | 76* | 31* | 89*
CCCN1CCC[C@H](c2cccc(O)c2)C1 | -1 | -1 | 2 | -8 | 1 | -7 | . | .

High-throughput results from PubChem.
